KDM5B inhibitor: inhibitors of human KDM5B histone demethylase; KDM5B demethylase, FDH-coupled NADH fluorescence (FDH is formaldehyde dehydrogenase); 220,000 compounds, 2.6% hits; Q9UGL1; Potency, µM (titrated, usually from 57.7 µM), most hits filed as inhibitors; AID 1347165; active means well fitted inhibition curve with a large enough effect; further: 0% is about no effect; nearly all actives have a fitted effect of over 70% in size
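Coupled FDH/NAD⁺ fluorescence readout. KDM5BΔAP 200 nM final; compound titration, 10 min RT preincubation; substrate mix 12.5 µM H3K4me3, 25 µM 2-OG, 50 µM Fe(II), 100 µM ascorbate, 0.25 mM NAD⁺, 0.25 U/mL FDH; ΔRFU over 30 min.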
The depositor's hits bear a star; ! = not active in a repeat; [ ] = remark or other dose. This excerpt belongs to a sample that is enriched for hits. Potency means the concentration at half of the fitted maximal effect.

Results for NCc1cccc(-c2cc(F)cc(F)c2)c1 ?
KDM5B inhibitor: inactive

How did O=[N+]([O-])c1ccc(N/N=C/C2=C(Sc3nc4ccccc4o3)CCCC2)cc1 do in these assays?
KDM5B inhibitor: inactive

Results for CCOc1ccc(OCC)c(NC(=O)CCn2ccn3nc4c(c3c2=O)CCCC4)c1 ?
KDM5B inhibitor: inactive

Results for Cc1ccc(N2CC(c3noc(-c4cccc(C)c4)n3)CC2=O)cc1 (centres undefined) ?
KDM5B inhibitor: inactive

Results for Cc1nc(CN2Cc3nc(-c4cnn(Cc5ccccc5)c4)ccc3OCC2=O)cs1 ?
KDM5B inhibitor: inactive

What do the screens show for `CCC(=O)N1CCN(c2nc3c(s2)CC(C(=O)NCc2cccs2)CC3)CC1` (centres undefined)?
KDM5B inhibitor: inactive

How did O=C(C1CC1)N1CCC2(CC1)SCC(=O)N2c1ccc(F)cc1 do in these assays?
KDM5B inhibitor: inactive

Results for COc1ccc(C(=O)Nc2c(C(=O)c3ccccc3)oc3ccccc23)cc1 ?
KDM5B inhibitor: inactive

What do the screens show for `O=C(CN1CCOCC1)Nc1ccc(NC(=O)c2nc(-c3ccccc3)n(-c3ccccc3)n2)cc1`?
KDM5B inhibitor: inactive

What do the screens show for `Cn1ncc(N2CCC(NC(=O)c3cnccn3)CC2)cc1=O`?
KDM5B inhibitor: inactive

Results for COC(=O)[C@H](CC(C)C)N1Cc2nnn(CC3CCCCC3)c2-c2ccccc2S1(=O)=O ?
KDM5B inhibitor: inactive

How did COc1ccccc1-c1cnc(Nc2ccc(Cl)cn2)c2c1CCO2 do in these assays?
KDM5B inhibitor: 35µM*

How did COc1ccc(-c2nc(C)c(C)cc2C#N)c2cccnc12 do in these assays?
KDM5B inhibitor: 32µM*

Results for Cc1ccc(NC(=O)C2CCN(S(=O)(=O)c3ccc(N4CCCC4=O)cc3)CC2)cc1Cl ?
KDM5B inhibitor: inactive

What do the screens show for `Cc1ccc(C(=O)N2CCCC(n3cc(-c4nc(C5CC5)no4)nn3)C2)cc1F` (centres undefined)?
KDM5B inhibitor: inactive

Results for COc1ccc(-c2ccnc(N[C@H]3CO[C@H]4[C@@H]3OC[C@@H]4NS(=O)(=O)c3ccc4ccccc4c3)n2)cc1 ?
KDM5B inhibitor: inactive

Results for CC1=C[C@@H](CNC(=O)c2ccccn2)[C@H](C(C)C)C[C@H]1CC(=O)N1CCCC1 ?
KDM5B inhibitor: inactive

What do the screens show for `O=C(Nc1nn(Cc2ccccc2)c2cccc(N3CCOCC3)c12)C1CCC1`?
KDM5B inhibitor: 25µM*

Results for CC(C)CCNC(=O)c1cc2cc(N(C)S(C)(=O)=O)ccc2s1 ?
KDM5B inhibitor: inactive

Results for CCCc1cc(=O)[nH]c(Nc2nc(C)c3ccccc3n2)n1 ?
KDM5B inhibitor: inactive

What do the screens show for `COc1ccccc1OCCSc1nnc(CNC(=O)c2ccco2)n1C`?
KDM5B inhibitor: inactive

Results for CCOc1ccc(/C=C/C(=O)Nc2sc3c(c2C(=O)OC)C(C(=O)OC)CC3)cc1 (centres undefined) ?
KDM5B inhibitor: inactive

How did CCNCc1ccccc1OCC do in these assays?
KDM5B inhibitor: inactive

What do the screens show for `COc1ccc(Cl)cc1-c1ccc2c(c1)C(=O)N1CC[C@H](NC(=O)c3cccs3)[C@H]1C(=O)N2`?
KDM5B inhibitor: 25µM*

What do the screens show for `COc1ccc(CC(=O)N[C@@H]2CN(c3ccncn3)C[C@H]2CN(C)C)cc1OC`?
KDM5B inhibitor: inactive

What do the screens show for `O=C(NCCCn1ccnc1)c1ccc(C2CCCNC2)cc1` (centres undefined)?
KDM5B inhibitor: inactive

How did COc1ccc(-c2ccc3nnc(CNC(=O)c4ccc(F)c(Cl)c4)n3n2)cc1 do in these assays?
KDM5B inhibitor: 28µM*

Results for CC(C)CCNC(=O)NC(=O)COC(=O)Cc1n[nH]c(=O)c2ccccc12 ?
KDM5B inhibitor: inactive

Results for O=CNNC(=S)Nc1cc(Cl)ccc1Cl ?
KDM5B inhibitor: inactive

How did CCc1ccc(NC(=O)Cn2c(=O)c(-c3ccccc3NC(C)=O)nc3ccccc32)cc1 do in these assays?
KDM5B inhibitor: inactive

What do the screens show for `CN1CCC(OC2CCN(C(=O)COc3ccc(Cl)cc3)CC2)CC1`?
KDM5B inhibitor: inactive

Results for COc1ccc(-c2nc(C3CC3)nc3c2CCN(Cc2ccc(C(F)(F)F)cc2)CC3)cc1 ?
KDM5B inhibitor: 50µM*

What do the screens show for `O=C(c1ccc(Cl)cc1)N1CC2(CCNC2)OCc2ccccc21` (centres undefined)?
KDM5B inhibitor: inactive

How did Cc1ccc(-c2nc3nc(CNc4ccc(C)c(Cl)c4)cc(=O)n3[nH]2)cc1 do in these assays?
KDM5B inhibitor: inactive

How did CCCCNC(=O)CSc1nc2ccccc2nc1Cc1ccccc1 do in these assays?
KDM5B inhibitor: inactive

Results for C#CCNC(=O)[C@@H]1Cc2cn(CC#CC)c3cccc(c23)[C@H](CC(C)C)N1 ?
KDM5B inhibitor: inactive

Results for CN1CCC(N2CCN(C(=O)c3c(F)cccc3F)CC2)C1=O (centres undefined) ?
KDM5B inhibitor: inactive

What do the screens show for `CC(=O)N1CCC(Cc2ncc(C)n2Cc2ccccc2)C1` (centres undefined)?
KDM5B inhibitor: inactive

How did CCc1nc(CN2CC[C@@H](c3ccc4c(c3)OCO4)[C@H](O)C2)c(C)[nH]1 do in these assays?
KDM5B inhibitor: 25µM*

How did Cc1ccc(CNC(=O)c2noc(-c3ccc4c(c3)OCO4)n2)cc1 do in these assays?
KDM5B inhibitor: 35µM*

What do the screens show for `CC(C)NC(=O)C1CCCN(c2ncnc3c2nc2n3CCCCC2)C1` (centres undefined)?
KDM5B inhibitor: inactive

How did COc1ccc(-c2nc3ncccc3[nH]2)cc1 do in these assays?
KDM5B inhibitor: 32µM*!

Results for Cc1ccc(C(=O)NCC(=O)N2CCCCCC2)cc1 ?
KDM5B inhibitor: inactive

Results for O=C(Nc1ccc2nnc(-c3ccc(C(=O)N4CCCCC4)cc3)n2c1)C1CCC1 ?
KDM5B inhibitor: 20µM*

How did CC1(C(=O)NCc2cccnc2)CCc2cnc(Nc3ccccc3)nc21 (centres undefined) do in these assays?
KDM5B inhibitor: inactive

What do the screens show for `OCCc1cnc2c(-c3nc(-c4cccnn4)no3)cnn2c1`?
KDM5B inhibitor: 25µM*

How did O=C(CCn1ccn2nc3c(c2c1=O)CCCC3)NCc1ccc(F)c(Cl)c1 do in these assays?
KDM5B inhibitor: inactive

Results for O=C(Cn1c2c(c(=O)n1Cc1ccccc1)CCN(Cc1ccccc1)C2)NCc1cnccn1 ?
KDM5B inhibitor: inactive

Results for O=C(N[C@H]1CCN2C(=O)c3cc(-c4ccccc4)ccc3NC(=O)[C@H]12)c1cccs1 ?
KDM5B inhibitor: inactive

What do the screens show for `CCn1c(CN2CCC(C)CC2)nc2cc(NC(=O)COc3ccc(Cl)c(C)c3)ccc21`?
KDM5B inhibitor: inactive

How did Cc1noc(C)c1-c1cc2c(cc(C)n2C)c(-c2cccc(CO)c2)n1 do in these assays?
KDM5B inhibitor: inactive

How did O=C(c1ccc(Cl)cc1)N1CCC2(CC1)N=C(c1ccccc1)NO2 do in these assays?
KDM5B inhibitor: inactive

Results for O=C(COc1ccccc1Cl)N1CCC(c2nc3ccccc3o2)CC1 ?
KDM5B inhibitor: inactive
